The campaign covered roughly 16,000 compounds. About 5,700 (36%) were called active. About 24% were inconclusive and are not listed. Calls come from the whole dose curve; as a rule, active = well fitted curve in the direction sought with a large enough effect; inconclusive = small, poorly fitted or top-dose-only effect, or effect the other way; inactive = no such curve, though single readings can be large or run the other way. Some of the results follow.
Each molecule was assayed against Cytochrome P450 1A2 (Homo sapiens) (UniProt P05177) (assay: Cytochrome panel assay with activity outcomes). Conditions: recombinant CYP, pro-luciferin dealkylation, luminescence, p450-cyp1a2; series mostly up to 57.1 µM; activity, negative = inhibition: at the top concentration.
% is set by controls: 0 for no effect and ±100 for the full control effect.

Cytochrome P450 1A2 (Homo sapiens), sequence (P05177 whole entry, looked up): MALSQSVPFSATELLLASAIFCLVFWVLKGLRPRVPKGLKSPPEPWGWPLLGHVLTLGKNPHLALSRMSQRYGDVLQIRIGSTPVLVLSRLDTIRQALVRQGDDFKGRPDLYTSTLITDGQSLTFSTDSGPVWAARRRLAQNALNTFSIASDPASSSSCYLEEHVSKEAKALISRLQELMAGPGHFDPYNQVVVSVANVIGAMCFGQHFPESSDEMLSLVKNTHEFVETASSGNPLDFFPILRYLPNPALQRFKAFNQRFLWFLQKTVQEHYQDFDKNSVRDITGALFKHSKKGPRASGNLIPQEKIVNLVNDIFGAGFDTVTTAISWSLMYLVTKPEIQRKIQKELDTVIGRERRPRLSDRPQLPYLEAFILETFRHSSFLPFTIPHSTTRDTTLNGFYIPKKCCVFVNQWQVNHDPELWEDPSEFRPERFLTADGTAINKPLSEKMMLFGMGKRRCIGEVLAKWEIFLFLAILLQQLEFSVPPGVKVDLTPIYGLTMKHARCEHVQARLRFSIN

activity, negative = inhibition, inactive:
COc1ccc(OCC(=O)NNC(=O)c2ccc(-c3ccccc3)cc2)cc1 -1.81%, Cc1ccccc1-c1nc(CS(=O)CC(=O)NCCN2CCN(Cc3ccccc3)CC2)c(C)o1 (configuration not stated) -37.3%, C[C@@H](NCc1cc(Br)cc2[nH]c(=O)c(=O)[nH]c12)P(=O)(O)O -9.6%, O=[N+]([O-])c1ccc(CSc2ncnc3c2ncn3[C@@H]2O[C@@H](CO)[C@@H](O)[C@H]2O)cc1 -12.3%, CCc1nnc(NC(=O)C2Cc3ccccc3CN2S(=O)(=O)c2ccc(C)cc2)s1 (configuration not stated) -13.9%, O=C(CN1C(=O)C2C3C=CC(C3)C2C1=O)Nc1ccc(C(=O)O)cc1 (configuration not stated) -3.43%, COc1cccc(Cn2c(=O)c(-c3ccc(Cl)cc3)nc3cnc(N4CCN(C)CC4)nc32)c1 -16.3%, CC(=O)NN1C(=O)c2ccc(Oc3ccc([N+](=O)[O-])cc3)cc2C1=O 9.51%, CC(C)CNC(=S)N1CCN(C)CC1 -8.21%, CCOc1ccc(C(=O)Cc2cc(OC)c(OC)cc2[N+](=O)[O-])cc1 -12.4%, Cc1cc(CN2CCCCC2)c(O)c(CN2CCCCC2)c1 -18.8% [at 2.29 µM], Cc1ccc(C)c(NC(=O)Cn2nnc(C(=O)NCc3cccs3)c2N)c1 1.98%, CSCC[C@@H]1NC(=O)C/C=C\[C@@H](C)COC(=O)[C@@H](C)COC1=O 4.43% [at 11.4 µM], O=C1NC(c2ccccc2)=NC1(NS(=O)(=O)c1ccccc1)C(F)(F)F (configuration not stated) -28%, CCC(CC)c1nnc(NC(=O)COc2ccc3c(C)cc(=O)oc3c2)s1 -2.2%, CCC(=S)/C=C1\Sc2ccccc2N1CCCS(=O)(=O)O -13%, O=C1CCC=C1[C@@H](O)CCc1ccccc1 -4.4% [at 11.4 µM], Cc1ncc(CSC(=N)N)n1Cc1ccccc1 -2.06% [at 11.4 µM], COc1ccc(O[C@H]2C=C[C@@H](c3ccccc3)O[C@H]2CO/N=C\C[C@@H]2C=C[C@H](OC(C)=O)[C@H](COC(C)=O)O2)cc1 1.58% [at 11.4 µM], O=C(c1cnccn1)N1CCC2(CC1)CCN(c1ccccc1)CC2 -10.3%, CCC(=O)Nc1ccc(C(=O)NNC(=O)c2cccs2)cc1 13.6%, O=C(Nc1c(C(=O)N2CCOCC2)cnn1-c1ccccc1)c1ccco1 -28.5%, C=C(Br)CN(C)CC(=C)Br -4.98% [at 11.4 µM], C=C1CCO[C@@]2([C@H](O)[C@@](C)(O)CO)NC(=O)[C@]1(O)NC2=O -3.99% [at 2.29 µM], Cc1c(NC(=O)/C=C/C(=O)O)cccc1[N+](=O)[O-] -12.2%, O=c1cc(N2CCC(Cc3ccccc3)CC2)[nH]c(=O)n1C1CCCCC1 -3.97%, COc1ccc(NC(=O)CSc2nnc(Cc3cccn3C)n2CCc2ccccc2)c(OC)c1 -35.8%, Cc1ccccc1NC(=O)c1cnc(Nc2nc3ccccc3s2)nc1C -2.33%, CCC(Sc1ncccc1C(=O)O)C(=O)N1CCOCC1 (configuration not stated) 15.3%, COc1ccc(CCN2CC34C=CC(O3)C(C(=O)NCc3ccccc3)C4C2=O)cc1OC (configuration not stated) -6.47%, CCc1cc2c(nc1CC)CCN(CC/C(C)=N/OC[C@@H](O)[C@@H]1O[C@@H]3OC(C)(C)O[C@@H]3[C@H]1O)C2 -14.1% [at 11.4 µM], Cc1ccc(C(=O)N/N=C/c2sc(=O)n(Cc3cccc(C(=O)O)c3)c2Cl)cc1 19%, C=C1C=C(Br)C2(OCCCO2)[C@H]2OC12 (some centres not stated) -2.64% [at 11.4 µM], O=C(NCCCN1CCOCC1)C1COc2ccccc2O1 (configuration not stated) 5.54%, CCOC(=O)CC1C(=O)NCCN1S(=O)(=O)c1ccc(Cl)c(Cl)c1 (configuration not stated) -0.861%, O=C(O)C1CCN(c2ncnc3ccc(-c4ccccc4C(F)(F)F)cc23)CC1 -19.1%, CC(C(=O)Nc1ccccc1Sc1ccccc1)N(c1ccccc1)S(C)(=O)=O (configuration not stated) -5.72%, O=C(O)c1ccccc1-c1ccccc1C(=O)Nc1ccccc1 -5.42%, COCOc1cc(OC)ccc1C(=O)/C=C\c1ccc2c(c1)OCO2 -3.69% [at 11.4 µM], Cc1cc(NCCO)c2ccccc2n1 -24.6%, c1cncc(CNc2ncn[nH]2)c1 -7.88% [at 11.4 µM], Cc1ncc(COP(=O)(O)O)c(C)c1O -20.3% [at 11.4 µM], Cc1[nH]c2c(C)cccc2c1CCNC(=O)c1ccc2c(c1[N+](=O)[O-])C(=O)c1ccccc1C2=O -22.8%, COc1ccc(S(=O)(=O)NCCC(=O)NCc2ccc(F)cc2)cc1 -6.97%, O=P(O)(CCP(=O)(O)c1ccccc1)c1ccccc1 -14.2% [at 11.4 µM], OC1CC2CC[C@H](C1)N2CCCN1c2ccccc2Sc2ccc(Cl)cc21 (some centres not stated) -12.5% [at 11.4 µM], Cc1ccccc1Cn1cnc2c(cnn2C(C)(C)C)c1=O -22.5%, O=C1c2ccccc2C(=O)N1CCCCN(C(=O)c1cccc([N+](=O)[O-])c1)c1ccc(Cl)cc1 -14.2%, CCN(CC)c1ccc(SS(=O)(=O)O)cc1 -20.2%, CC(NC(=O)CSc1nc(=O)cc(N)n1CCc1ccccc1)c1ccccc1 (configuration not stated) -15%

AC50, inactive:
CC(C)NC(=O)N1CCN(c2ccncc2S(=O)(=O)N2CCOCC2)CC1, CC(=O)OCC1=C(C(=O)O)N2C(=O)[C@@H](NC(=O)Cc3cccs3)[C@@H]2SC1, O=C(Nc1cccc(C(=O)Nc2ccc(S(=O)(=O)O)c3cc(S(=O)(=O)O)cc(S(=O)(=O)O)c23)c1)Nc1cccc(C(=O)Nc2ccc(S(=O)(=O)O)c3cc(S(=O)(=O)O)cc(S(=O)(=O)O)c23)c1

AC50, active:
Nc1ccccc1Oc1ncc(C(F)(F)F)cc1Cl 2820 nM, CCCCCc1nc2c(C#N)c(-c3ccc(Cl)cc3)ccn2n1 8910 nM, Cc1oncc1C(=O)Nc1ccc(C(F)(F)F)cc1 63.1 nM, CCCCN=C1N/C(=C\c2ccco2)C(=O)N1c1ccccc1 2000 nM, O=c1c(-c2ccccc2)nc2cncnc2n1Cc1ccccc1Cl 2000 nM, O=c1c(-c2cccc(Cl)c2)nc2cncnc2n1Cc1ccccc1Cl 2000 nM, O=c1c(-c2ccc(F)c(F)c2)nc2cncnc2n1Cc1ccccc1Cl 5010 nM, O=c1c(-c2cccc(Cl)c2)nc2cncnc2n1Cc1ccccc1 1000 nM, CCCCOC(=O)c1cc2c(cn1)[nH]c1ccccc12 158 nM, CNC(=O)c1cc2c(cn1)[nH]c1ccccc12 50.1 nM, CCN=C(Nc1cccc(F)c1)SC1CC(=O)N(c2ccc(OC)cc2)C1=O (configuration not stated) 6310 nM, CC(=O)c1cnc2cc(C)nn2c1C 22400 nM, O=c1c(-c2cccs2)nc2cncnc2n1Cc1ccc(F)cc1 2510 nM, O=c1c(-c2cccs2)nc2cncnc2n1Cc1ccccc1 2510 nM, Cc1cccc2c1Oc1ccccc1[C@@H]2NC(=O)c1ccc([N+](=O)[O-])cc1 1000 nM, CC(C)NC(=O)c1ccc(-c2cccc(C(F)(F)F)c2)o1 398 nM, CCc1cc2c(NCc3ccco3)ncnc2s1 2510 nM, CCc1cc2c(NCCO)ncnc2s1 6310 nM, FC(F)(F)c1ccccc1-c1nc(N2CCNCC2)c2ccccc2n1 10000 nM, CN1CCN(c2nc(-c3ccccc3C(F)(F)F)nc3ccccc23)CC1 10000 nM, FC(F)(F)c1ccccc1-c1nccc(N2CCNCC2)n1 10000 nM, CCOC(=O)c1c(C)c(C)n2c1NC(=O)C2 2000 nM, CCOC(=O)N1CCN(C(=O)c2ccc(Cl)c(S(=O)(=O)N3CCOCC3)c2)CC1 6310 nM, COc1ccc(-n2c(=O)cnc3cnc(N(C)C)nc32)cc1 5010 nM, COc1ccc(-n2c(=O)c(C)nc3cnc(N(C)C)nc32)cc1 6310 nM, Cc1nc2cnc(N(C)C)nc2n(-c2ccccc2)c1=O 2000 nM, COC(=O)[C@H]1C[C@@H]1[C@H](NC(=O)c1ccccc1)c1ccccc1 15800 nM, COC(=O)[C@@H]1C[C@H]1[C@@H](NC(=O)c1cnccn1)c1ccccc1 12600 nM, CN(Cc1ccco1)c1cc(-c2cccc(C#N)c2)ncn1 794 nM, CCOC(=O)c1cccc(NC(=O)COc2ccc([N+](=O)[O-])cc2)c1 12600 nM, CCCCNC(=S)NNC(=O)c1sccc1C 14100 nM, CN(C)c1ccc(-c2cncnc2N(C)Cc2ccco2)cc1 631 nM, N#CCSc1nc2cc(C(=O)N3CCCC3)ccc2c(=O)n1Cc1ccccc1 15800 nM, COc1ccccc1CCn1c(=O)c(-c2cccs2)nc2cncnc21 2000 nM, c1ccc(CNc2ncncc2-c2cccnc2)cc1 2510 nM, COc1ccc2[nH]cc(CCNc3ccnc(-c4ccccc4Cl)n3)c2c1 398 nM, Cc1ccccc1C(=O)NC(=S)NCC(=O)c1ccccc1 10000 nM, O=C(O)c1nc(-c2ccccc2)[nH]c1C(=O)O 1000 nM, COc1cc(C(=O)NCC(c2cccnc2)N2CCN(C)CC2)cc(OC)c1OC (configuration not stated) 20000 nM, c1ccc(-c2nnc(SCc3nc4ccccc4[nH]3)n2Cc2ccco2)cc1 14100 nM, Cc1ccc(/C=N\Nc2nc3ccc(Cl)cc3[nH]2)o1 2000 nM, COc1ccccc1CNCc1cccs1 251 nM, CN(C)c1ncc2nc(CCc3ccccc3)c(=O)n(C3CC3)c2n1 3160 nM, CCCn1nnc(NC(=O)c2ccc(-c3cccc(Cl)c3)o2)n1 1580 nM

Source: PubChem BioAssay AID1851 (National Center for Advancing Translational Sciences (NCATS), 2009)
